# FXN GAA850 act: FXN promoter activators, primary screen, cell-based, luciferase luminescence, HEK293 lucGAA850. HEK293 lucGAA850 FXN promoter luciferase reporter, 24 h; percent of 10 µM SAHA response. activation, % at 6 µM. hit rate 0.56% among 360,000. AID 540364, 2011;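 active = activation above the average of all compounds screened plus 3 SD, cutoff fixed separately per campaign, cut at about 7.5% in these data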;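 note: 0% = DMSO wells and 100% = 10 µM SAHA wells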
# MITF TRPM1 HTS: activators of MITF-driven TRPM1 promoter reporter, primary screen, cell-based, SK-MEL-5, luciferase, single point. SK-MEL-5 TRPM1-promoter luciferase, 24 h; % of positive control, neutral wells = 0. activation, % at 12.5 µM. hit rate 0.75% among 300,000;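 active = mean activation of at least 80% with every replicate also reaching 80%; inconclusive = mean reaches 80% but some replicate falls short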;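 note: 0% = neutral control wells and 100% = parthenolide positive control wells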
# esBAF inh: Bmi1 luciferase reporter increase in mESCs, primary screen, esBAF inhibitor project, mouse ES cells, Bmi1 luciferase knock-in, single point; reporter increase, % at 12.5 µM; hit rate 2% among 350,000; 24 h; 100% = twice the neutral-well signal; in the data active = activation above about 40%; inconclusive = no clear call, values can overlap the other calls;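 note: 0% = median of the plate's neutral control wells and 100% = double that signal; a rise in the Bmi1 reporter signal indicates esBAF inhibition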
# Wnt act: Wnt/beta-catenin pathway activators, primary screen, cell-based, plate reader, single point | activation, % at 9.35 µM | Wnt/beta-catenin reporter cell assay, activator | hit rate 1.2% among 300,000; in the data active = activation above about 30%, passing the limit was not always enough; inconclusive = no clear call, values can overlap the other calls;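 note: 0% = neutral control wells and 100% = positive control wells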
# C2C12 statin: suppressors of statin myotoxicity in C2C12 myotubes, primary screen, cell-based, single point, plate reader | C2C12 myotubes + simvastatin, ATP luminescence, 48 h; scaled: DMSO 0, geranylgeraniol control 100 | rescue of ATP level, % at 7.49 µM | hit rate 0.78% among 330,000;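 active = mean ATP rescue above about 67%, or every replicate alone reaching that limit, limit read from the data, passing the limit was not always enough; inconclusive = no clear call, values can overlap the other calls; inactive = mean under the limit and some replicate under it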;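 note: myotubes were challenged with 10 µM simvastatin during compound exposure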
# Numbers without * were called inactive; ? = inconclusive; . = no result shown. Rows were chosen to be rich in hits. Some 3.3% of all compounds tested hit in one or more screens of this group.
SMILES,FXN GAA850 act,MITF TRPM1 HTS,esBAF inh,Wnt act,C2C12 statin
Nc1nonc1C(=O)N/N=C/c1ccc(-c2cccc([N+](=O)[O-])c2)o1,0,.,-6,-2,176*
COc1ccc(C(=O)/C=C/c2ccccc2OC)c(OC(=O)c2ccc([N+](=O)[O-])cc2)c1,4,13,.,38*,.
CCOC(=O)c1sc(NC(=O)c2ccc(Br)o2)cc1C,3,94*,91*,.,-113
O=C(NC(=S)Nc1ncc(Br)cc1Br)c1ccccc1,4,36,53*,12,-8
CC=Cc1ccc2n(c1=O)C[C@H]1[C@H](CO)[C@@H](C(=O)NCCC)N(CC3CCOCC3)[C@@H]21 (mixture of isomers),.,.,-4,.,-21
Brc1ccc(/C=N/Nc2nncc(-c3ccccc3)n2)o1,.,.,.,-1,.
C[C@H]1CN([C@@H](C)CO)C(=O)Cc2cc(NC(=O)Cc3cn(C)c4ccccc34)ccc2O[C@H]1CN(C)Cc1ccc(Cl)c(Cl)c1,.,.,3,.,60
C[C@H]1CCCCO[C@H](CN(C)Cc2ccncc2)[C@@H](C)CN([C@@H](C)CO)C(=O)c2cc(NC(=O)c3ccccc3)ccc2O1,.,.,-1,.,-22
O=C(Nc1ccccc1)c1cc2ccccc2o1,5,-8,-8,35*,-20
CC(=O)N(C)C[C@@H]1Oc2ncc(C#Cc3cccnc3)cc2C(=O)N([C@H](C)CO)C[C@H]1C,.,.,1,.,-11
CC(=O)c1cc2c(cc1NC(=O)c1c(-c3ccccc3)noc1C)OCO2,2,-7,-5,0,85*
Cc1cc(NC(=O)c2ccco2)ncc1NC(=O)Cc1ccccc1,2,59,45*,.,5
COc1ccc(-c2coc3cc(O)cc(O)c3c2=O)cc1,2,97*,46*,55*,4
CN(C)c1ccc(/C=N/N2CCN(c3ccccn3)CC2)cc1,4,.,.,43*,.
O=C(Nc1ccc(F)c(F)c1)c1ccc2c(c1)OCO2,4,85*,58*,.,-15
N#Cc1ccc(C(=O)NC2CCCCCCC2)cc1,4,107*,53*,2,32
CO/N=C/c1ccc(Oc2ccc([N+](=O)[O-])cc2[N+](=O)[O-])c(OC)c1,2,-6,.,-2,.
Cc1ccc(N2C(N)=NC(N)=NC2(C)C)c(C)c1,-1,-20,2,-5,110*
O=C1N=c2ccccc2=C1c1sc(Nc2ccc(O)cc2)nc1O,4,27,.,27,.
CC(C)(C)NC(=O)NC(=O)COC(=O)c1c(F)cccc1Cl,5,64,50*,3,-2
COc1ccc(/C=C/C(=O)c2ccc[nH]2)cc1OC,2,59,53*,6,10
O=C(Nc1cnn(Cc2ccc(F)cc2)c1)c1cc(-c2cccs2)on1,6,-4,.,5,.
COc1cccc(/C=N/N2CCN(c3ccccc3OC)CC2)c1,4,108*,?,.,-6
C[C@H]1CN([C@@H](C)CO)S(=O)(=O)c2ccc(C#CC3CC3)cc2O[C@@H]1CN(C)Cc1cncnc1,.,.,.,.,-44
O=C1Nc2ccccc2Nc2ncccc21,-1,-5,-9,.,20
SMILES,FXN GAA850 act,MITF TRPM1 HTS,esBAF inh,Wnt act,C2C12 statin
O=C(Nc1ccc2c(c1)[C@@H]1C[C@@H](CC(=O)N3CCc4ccccc4C3)O[C@H](CO)[C@@H]1O2)NC1CCCC1,.,.,8,.,4
O=C(NCCc1ccccc1)c1ccc(Br)o1,2,?,49*,25,28
O=C(Nc1ccccn1)c1c(O)c2cccc3c2n(c1=O)CCC3,0,7,64*,.,-3
COc1ccc(-c2cnnc(N/N=C/c3ccc(O)c(O)c3)n2)cc1,3,-4,.,0,.
COc1ccccc1C1C(C#N)=C(N)N(N(C)C)C2=C1C(=O)CC(C)(C)C2 (configuration not stated),1,-4,-1,40*,21
COc1ccc(-c2cn(CC[C@H]3CC[C@H](NC(=O)CCN4CCCCC4)[C@H](CO)O3)nn2)cc1,.,.,1,.,2
CCN=c1scc(-c2ccc(F)cc2)n1/N=C/c1ccccn1,8.8*,91*,.,17,.
C[C@H](CO)N1C[C@H](C)[C@@H](CN(C)Cc2ccc3c(c2)OCO3)Oc2ccc(NC(=O)Cc3cn(C)c4ccccc34)cc2CC1=O,.,.,6,.,19
Cc1ccc(NC(=O)c2ccc(S(=O)(=O)NCc3ccco3)cc2)nc1,-1,15,.,16,.
O=C(Nc1cnn(Cc2ccc(F)cc2)c1)c1cnccn1,2,7,42*,.,12
CCOc1ccc2nc(N3CCC(C(=O)Nc4nnc(CC)s4)CC3)sc2c1,4,34,48*,2,34
CC1=C(C(=O)OCc2ccccc2)C(c2ccc(Br)cc2)NC(=O)N1CCCC(=O)O (configuration not stated),.,.,.,-1,.
Cc1onc(-c2c(Cl)cccc2Cl)c1NC(=O)N(C)N,2,2,0,-1,9
COc1cccc(-n2nnnc2SCC(=O)NCCc2ccccc2)c1,1,10,5,.,102*
CCNC(=O)C[C@H]1CC[C@@H]2[C@H](COC[C@H](O)CN2Cc2ccc(Cl)c(Cl)c2)O1,.,.,2,.,15
Cc1ccccc1NC(=O)Nc1nc2ccc(S(C)(=O)=O)cc2s1,1,47,.,?,.
CCS(=O)(=O)N1CCCC(C(=O)NCCc2ccc(OC)c(OC)c2)C1 (configuration not stated),-2,5,-2,.,127*
CCCc1nc2c3ccccc3ccn2c1Cc1ccccc1,.,.,52*,33*,-6
C[C@@H]1CCCCO[C@H](CN(C)C(=O)Nc2ccccc2)[C@@H](C)CN([C@@H](C)CO)C(=O)c2cc(NS(=O)(=O)c3ccc(F)cc3)ccc2O1,.,.,2,.,.
OCCc1ccc(-c2ccc(Cl)cc2)o1,2,54,52*,1,61
Cn1c(=O)[nH]c(=O)c2c1nc1n2CCN1Cc1ccccc1,1,-7,2,.,-17
O=C(c1ccccc1)n1ccc(-c2cnc(-c3ccccc3)s2)n1,5,43,.,.,.
CCCC[n+]1c(-c2ccc(Cl)cc2Cl)csc1Nc1ccccc1,2,33,6,.,10
CCOC(=O)Cc1csc(NC(=O)c2ccc3ncsc3c2)n1,2,2,52*,22,0
CNC(=O)CSc1ncnc2c1cnn2-c1ccccc1,2,32,.,0,.
COc1ccc(CCc2nc(-c3ccc(-n4cccc4)cc3)no2)cc1,-1,5,-4,2,30
COc1cccc(C(=O)Nc2ccc3c(c2)C(=O)N(C)[C@H]2CC[C@H](CC(=O)NCc4ccccc4F)O[C@H]2CO3)c1,.,.,-2,.,12

# Screening results from PubChem.
